D1 potentiator = potentiators of human D1 dopamine receptor. HEK293 TREx D1 cells, calcium flux, dopamine EC20 potentiation. potentiation, % at 10 µM. 0.036% of 360,000 active. AID 504651; in the data active = potentiation above about 30%
Target sequence (P21728 whole entry, looked up): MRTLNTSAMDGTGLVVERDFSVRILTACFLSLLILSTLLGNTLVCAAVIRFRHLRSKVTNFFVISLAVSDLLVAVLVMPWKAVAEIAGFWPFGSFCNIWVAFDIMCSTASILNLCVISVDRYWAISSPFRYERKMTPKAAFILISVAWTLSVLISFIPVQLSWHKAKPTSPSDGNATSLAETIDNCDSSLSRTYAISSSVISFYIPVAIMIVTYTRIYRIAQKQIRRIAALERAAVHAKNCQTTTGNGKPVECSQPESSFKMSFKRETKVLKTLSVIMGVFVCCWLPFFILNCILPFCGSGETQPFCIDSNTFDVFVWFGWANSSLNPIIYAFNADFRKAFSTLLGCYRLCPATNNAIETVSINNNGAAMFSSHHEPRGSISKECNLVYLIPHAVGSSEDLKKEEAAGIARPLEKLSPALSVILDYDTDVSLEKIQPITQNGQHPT
D1 antagonist = blocks dopamine activation of the human D1 receptor; 3.2% of 360,000 active; P21728; activity change, negative = inhibition, % at 10 µM; AID 504652; HEK293 TREx D1 cells, calcium flux, dopamine EC80; stronger effect = lower value; in the data active = activity change below about -30%
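Kinetic fluorescence of a calcium dye serves as the read-out. D1-expressing Hek293 Trex cells, induced overnight at 30 C, are exposed to compound for 180 s before an EC80 dopamine addition, then read 180 s further.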
DRD3 agonist = agonists of human D3 dopamine receptor. P35462. D3R DiscoveRx beta-arrestin cells, luminescence, 90 min. max activation, %. 0.58% of 410,000 active; in the data active = max activation above about 30%
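Agonist mode: compounds and dopamine controls were applied to plated cells for 90 min at 37 degrees C after an overnight attachment at 1500 cells/well. Luminescent read-out followed 30 - 60 minutes at room temperature with DiscoveRx detection reagent.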
D3 antag = blocks the human D3 dopamine receptor; P35462; D3R cells, DiscoveRx beta-arrestin luminescence, antagonist mode; stronger effect = lower value; max response, negative = inhibition, %; 2.5% of 360,000 active; AID 652054; in the data active = max response below about -50%; inconclusive = no clear call, values can overlap the other calls
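Cells expressing the human receptor were seeded at 1500 cells/well, incubated overnight at 37 degrees C in 5% CO2, then exposed to library compounds with dopamine controls for 90 minutes at 37 degrees C before luminescent detection.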
D1 ag = agonists of human D1 dopamine receptor; P21728; HEK293 T-REx D1 cells, calcium flux, agonist mode; AID 504660; 1% of 360,000 active; activation, % at 2 µM; in the data active = activation above about 30%
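Agonism was scored from calcium flux recorded over 180 s (1 read/s) after pintool compound addition, following a 10-cycle baseline. Cells were inducible force-coupled HEK293 TREx D1, plated overnight at 30 C and loaded with no-wash calcium dye.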
Hits are given with their value; n = inactive; u = inconclusive; x = not tested or not shown. Only some compounds are listed: those with a hit (about 6% of all), similar ones and a draw of the others.

SMILES | D1 potentiator | D1 antagonist | DRD3 agonist | D3 antag | D1 ag
O=C(Cc1ccccc1)NC1(O)C(=O)c2ccccc2C1=O | n | -35 | n | n | n
Cc1ccc(C)c(N2CCN(C(=S)Nc3ccc4nc(N5CCN(C)CC5)cc(C)c4c3)CC2)c1 | n | -60.7 | n | u | n
O=C(c1cccc(F)c1)N1CCN(Cc2c[nH]c3ccccc23)CC1 | n | -55 | n | n | n
COc1ccc(C(=O)Oc2ccc(/C=N/NC(=O)Cc3ccc([N+](=O)[O-])cc3)cc2)cc1 | n | -32 | n | n | n
Cc1ccc(Oc2nc3c(c(=O)n(Cc4ccccc4)c(=O)n3C)n2C)cc1C | n | n | 35.2 | x | n
COc1cccc(CNC(=O)c2ccc3c(c2)nc2n3CCCCC2)c1OC | n | n | n | x | n
CS(=O)(=O)Nc1ccccc1C(=O)OCc1cc(=O)n2nc(C3CCCCC3)sc2n1 | n | n | n | x | n
COc1cccc(OC)c1C(=O)Nc1cccc(-n2cnnn2)c1 | n | -35.0 | n | n | n
CS(=O)(=O)N(CC(=O)NCCSCc1ccccc1)c1cc(C(F)(F)F)ccc1Cl | n | n | n | x | n
CC1CCN(CCC(=O)Nc2ccc(Br)cc2)CC1 | x | x | n | -76 | x
CCOC(=O)c1c(-c2ccc(C)s2)csc1NC(=O)c1cccs1 | n | n | n | n | n
CC[C@H]1O[C@H](C)CC2=C1C(=O)OC(C)(C)O2 | x | x | n | n | x
CCC(=O)OCCNc1cc(Sc2nc3ccccc3[nH]2)c2nonc2c1[N+](=O)[O-] | n | n | n | -115.9 | n
c1csc(-c2csc3ncnc(NCCCN4CCOCC4)c23)c1 | n | n | n | -56 | n
CCCCOc1ccc(Cn2c(=O)oc3ccc(C)cc32)cc1 | n | -79 | n | x | n
C=CCn1c(N)c(C(=O)N2CCN(C)CC2)sc1=S | n | n | n | -54.0 | n
Cc1nc(N2CCOCC2)c(C#N)c(C)c1Br | n | n | n | n | n
O=C1c2ccccc2C(c2nnnn2Cc2ccccc2)N1Cc1ccc2c(c1)OCO2 (configuration not stated) | x | x | n | n | x
O=C(Cn1c(SCC(=O)N2CCc3ccccc32)nc2ccccc21)NC1CCCC1 | n | n | n | -76 | n
CN(c1ccccc1)S(=O)(=O)c1ccc2c(c1)OCCO2 | x | x | 41 | n | x
COc1ccc(-n2c(COc3cccc4ccccc34)nnc2SCC(=O)NCc2ccco2)cc1 | n | -33.8 | n | n | n
CCOC(=O)C1=NN(C(=O)c2cccc(Br)c2)C(O)(C(C)(C)C)C1 (configuration not stated) | n | n | x | x | 51
O=C(NCC(c1cccnc1)N1CCN(Cc2ccccc2)CC1)C(=O)Nc1ccc(Cl)cc1 (configuration not stated) | n | n | n | x | n
S=C(NCCc1cccc(Cl)c1)NC1CCCCC1 | n | -38 | n | n | n
O=C(c1cccc([N+](=O)[O-])c1)N1CCN(CCc2ccncc2)CC1 | n | n | n | x | n
SMILES | D1 potentiator | D1 antagonist | DRD3 agonist | D3 antag | D1 ag
CCOC(=O)CN1C(=O)C(=O)N(Cc2cccc(C)c2)C1=O | n | n | n | n | 33
Cn1c(=O)c2c(nc(NCCCO)n2CCc2ccccc2)n(C)c1=O | n | n | n | n | n
O=c1c2ccccc2sn1-c1ccc(F)cc1 | n | -44 | n | -54 | 65
Cn1nc(C(F)(F)F)c(-c2ccc(Br)cc2)c1NC(=O)Nc1ccc(F)cc1F | n | -34 | n | n | n
CC(=O)Nc1ccc(-c2ccc(NC(C)=O)c(O)c2)cc1O | n | -32 | n | n | n
COC(=O)c1[nH]c2cc(OC)ccc2c1NC(=O)CCN1CCSCC1 | n | n | n | -70 | n
Cc1ccc(NC(=S)N/N=C/c2c(Cl)cccc2Cl)c(C)c1 | n | n | n | -60 | n
CC(=O)NC(c1cccc(F)c1)c1nc(/C=C/c2ccccc2)cs1 (configuration not stated) | x | x | n | n | x
COc1ccc(Cn2ccc3nc(C)c(C(=O)N4CCN(c5ccccc5F)CC4)cc3c2=O)cc1 | n | n | n | x | n
COc1cc(/C=C2\SC(=O)NC2=O)ccc1Oc1cnccn1 | n | -41 | n | n | n
CC(C)(C)N1C(=O)c2ccccc2NC(=O)C1C(=O)NCCc1ccccc1 (configuration not stated) | x | x | n | n | x
O=C1NC[C@H](CCCCN2CCN(CC3CCCCC3)C(=O)C2=O)N(CCc2ccccc2)C1=O | x | x | n | n | x
COc1ccc(CCNc2ccc(N3C(=O)CC(C)C3=O)cc2[N+](=O)[O-])cc1OC (configuration not stated) | n | -34 | n | n | n
CCc1ccc(C(C)NC(=S)NCc2ccc(F)cc2)cc1 (configuration not stated) | n | n | n | n | 76
C[N+](C)(CCOc1ccccc1)Cc1cccs1 | x | x | n | x | x
CCC(Cn1nnc2ccccc2c1=O)NC(=O)Nc1cc(Cl)ccc1OC (configuration not stated) | n | n | n | x | n
Cc1ccc(N/N=C(\Cc2nc3ccccc3[nH]2)c2ccccc2)cc1 | n | n | n | -60 | n
COc1ccc(S(=O)(=O)n2nc(-n3c(C)ccc3C)c3c(F)cccc32)cc1OC | n | -34 | n | n | n
CC1CCCCN1C(=O)CSc1nc(-c2ccccc2)cn1N (configuration not stated) | n | n | n | n | n
COC(=O)CSc1nc2sc3c(c2c(=O)n1-c1ccc(C)cc1)CC(C(C)C)OC3 (configuration not stated) | n | n | n | x | n
Cn1c(=O)c2c(ncn2CC(=O)Nc2nc(-c3ccccc3Cl)cs2)n(C)c1=O | n | n | 32 | n | n
CC(OC(=O)c1ccccc1Br)C(=O)Nc1nc(-c2cccc([N+](=O)[O-])c2)cs1 (configuration not stated) | n | n | n | n | n
COc1ccc(-c2nc(NC(=O)c3[nH]c(C)c(C(C)=O)c3C)sc2C)cc1 | n | -91 | n | n | n
Cc1c(C(=O)N(C)C)sc2c1c(=O)n(-c1ccc(Cl)c(Cl)c1)c(=O)n2Cc1ccc(F)cc1 | n | n | n | x | n
CC1=C(C(=O)N2CCCCCC2)CC(CC(=O)NCCN2CCOCC2)C(=O)N1Cc1ccc(C(C)(C)C)cc1 (configuration not stated) | x | x | n | n | x
COC(=O)c1ccc(C23CC4(C2)[C@H](CN(Cc2cccnc2)[C@@H]4c2ccccc2)C3c2ccc(C(F)(F)F)cc2)cc1 (some centres not stated) | n | n | n | n | n
O=C(Cc1ccc(-c2ccccc2)cc1)NCCS(=O)(=O)N1CCN(c2ccccc2F)CC1 | n | n | n | x | n
Cc1ccc2c(c1)C1CN(C)CCC1N2C(=O)c1cccc(S(=O)(=O)N2CC(C)CC(C)C2)c1 (configuration not stated) | n | n | n | n | n
COc1cc(NC(=O)c2cc(OC)c(OC)c(OC)c2)c2ncccc2c1 | x | x | n | n | x
Cc1ccc(NC(=O)c2ccc3c(c2)C(=O)N(c2ccccc2C)C3=O)nc1 | x | -36 | n | n | n

Assay outcomes as filed in PubChem.
